{"source": "the supplement of paper PMC11732987", "about": "“Enantioselective OTUD7B fragment discovery through chemoproteomics screening and high-throughput optimisation” (Communications Chemistry, 2025)", "experiment_in_all_cases": "log2 ratio of Biotin-Ahx-Ub-VS probe labelling (fragment/DMSO); higher = less target engagement (more negative = stronger competition), active = hit call of the paper (q ≤ 0.05, log2 ratio ≤ -1)", "conditions_in_all_cases": "compound concentration: 200 uM; treatment time: 3 h", "key": {"ALG13": {"biological_target": "T1, ALG13 (UniProt Q9NP73)", "T1 sequence (whole entry)": "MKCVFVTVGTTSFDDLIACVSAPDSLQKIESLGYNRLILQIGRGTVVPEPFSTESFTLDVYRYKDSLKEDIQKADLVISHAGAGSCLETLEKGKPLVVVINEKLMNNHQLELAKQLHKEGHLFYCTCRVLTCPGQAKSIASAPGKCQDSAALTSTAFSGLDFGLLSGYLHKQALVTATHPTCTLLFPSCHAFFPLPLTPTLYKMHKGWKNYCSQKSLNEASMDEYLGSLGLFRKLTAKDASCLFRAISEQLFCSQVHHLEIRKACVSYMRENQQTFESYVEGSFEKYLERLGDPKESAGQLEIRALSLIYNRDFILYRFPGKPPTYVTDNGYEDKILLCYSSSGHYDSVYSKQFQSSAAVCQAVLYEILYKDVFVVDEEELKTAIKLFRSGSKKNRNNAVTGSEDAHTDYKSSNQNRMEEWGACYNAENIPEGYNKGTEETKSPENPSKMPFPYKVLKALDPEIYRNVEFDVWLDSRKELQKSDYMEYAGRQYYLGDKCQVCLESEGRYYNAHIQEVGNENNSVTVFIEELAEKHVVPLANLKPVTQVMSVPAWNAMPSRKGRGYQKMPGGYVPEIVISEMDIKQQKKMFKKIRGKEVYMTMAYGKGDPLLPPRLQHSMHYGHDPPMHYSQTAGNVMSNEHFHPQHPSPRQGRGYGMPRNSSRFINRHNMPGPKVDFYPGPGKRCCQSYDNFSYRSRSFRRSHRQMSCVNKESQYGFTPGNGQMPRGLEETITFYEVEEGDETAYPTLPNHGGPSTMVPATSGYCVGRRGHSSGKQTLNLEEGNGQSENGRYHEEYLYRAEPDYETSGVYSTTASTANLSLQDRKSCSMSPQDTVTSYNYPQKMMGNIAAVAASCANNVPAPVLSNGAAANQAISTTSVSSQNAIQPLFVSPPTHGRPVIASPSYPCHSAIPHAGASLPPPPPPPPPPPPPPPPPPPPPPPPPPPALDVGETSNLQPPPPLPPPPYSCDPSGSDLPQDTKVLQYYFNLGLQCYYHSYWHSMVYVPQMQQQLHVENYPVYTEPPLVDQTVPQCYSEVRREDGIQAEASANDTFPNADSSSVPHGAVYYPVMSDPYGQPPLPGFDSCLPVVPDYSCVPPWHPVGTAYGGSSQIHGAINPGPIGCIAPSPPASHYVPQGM", "summary_of_the_method": "(§1)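 Using Biotin-Ahx-Ub-VS at 0.5 µM final for 1 h, DUBs were labelled in HEK293T lysate (495 µg per sample) that had first been treated in triplicate with fragment at 200 µM or vehicle for 3 h. NeutrAvidin enrichment, LysC and trypsin digestion and diaPASEF LC-MS/MS followed. Spectronaut label-free quantities were global-median-normalised. Values are average log2 fragment/vehicle ratios by unpaired t-test, using proteins with ≥2 unique peptides.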"}, "ATXN3": {"biological_target": "ATXN3 (UniProt P54252)", "sequence (P54252 whole entry)": "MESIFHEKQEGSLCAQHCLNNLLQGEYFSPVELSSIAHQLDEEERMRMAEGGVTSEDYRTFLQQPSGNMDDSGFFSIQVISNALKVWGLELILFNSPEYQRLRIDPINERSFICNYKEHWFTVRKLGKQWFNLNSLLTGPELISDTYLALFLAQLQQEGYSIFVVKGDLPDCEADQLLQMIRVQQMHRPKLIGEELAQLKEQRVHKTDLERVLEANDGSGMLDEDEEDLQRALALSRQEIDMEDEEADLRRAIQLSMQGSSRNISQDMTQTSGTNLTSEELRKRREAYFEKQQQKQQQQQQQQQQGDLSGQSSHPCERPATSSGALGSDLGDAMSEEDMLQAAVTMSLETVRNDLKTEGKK", "summary_of_the_method": "as §1"}, "BAP1": {"biological_target": "T2, BAP1 (UniProt Q92560)", "T2 sequence (whole entry)": "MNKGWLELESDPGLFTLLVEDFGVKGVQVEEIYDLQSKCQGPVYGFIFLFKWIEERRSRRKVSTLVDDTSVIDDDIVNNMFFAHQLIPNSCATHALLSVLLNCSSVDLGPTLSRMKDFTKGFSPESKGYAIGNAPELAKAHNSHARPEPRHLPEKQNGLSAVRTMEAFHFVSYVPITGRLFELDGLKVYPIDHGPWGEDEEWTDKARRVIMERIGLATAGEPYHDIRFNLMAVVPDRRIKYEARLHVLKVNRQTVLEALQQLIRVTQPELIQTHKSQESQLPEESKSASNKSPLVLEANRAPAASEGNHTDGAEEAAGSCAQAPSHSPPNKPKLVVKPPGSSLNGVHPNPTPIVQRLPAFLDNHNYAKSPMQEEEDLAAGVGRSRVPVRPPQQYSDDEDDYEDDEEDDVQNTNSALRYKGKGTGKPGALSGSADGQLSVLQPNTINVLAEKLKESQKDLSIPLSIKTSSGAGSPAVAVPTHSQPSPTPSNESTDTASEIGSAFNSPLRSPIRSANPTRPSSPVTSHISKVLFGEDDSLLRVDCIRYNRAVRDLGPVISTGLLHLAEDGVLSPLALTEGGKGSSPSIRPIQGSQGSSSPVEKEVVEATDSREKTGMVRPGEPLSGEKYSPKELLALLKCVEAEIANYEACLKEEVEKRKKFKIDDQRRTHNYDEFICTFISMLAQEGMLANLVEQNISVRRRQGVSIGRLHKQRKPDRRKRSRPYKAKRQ", "summary_of_the_method": "as §1"}, "EIF3F": {"biological_target": "EIF3F (UniProt O00303)", "sequence (O00303 whole entry)": "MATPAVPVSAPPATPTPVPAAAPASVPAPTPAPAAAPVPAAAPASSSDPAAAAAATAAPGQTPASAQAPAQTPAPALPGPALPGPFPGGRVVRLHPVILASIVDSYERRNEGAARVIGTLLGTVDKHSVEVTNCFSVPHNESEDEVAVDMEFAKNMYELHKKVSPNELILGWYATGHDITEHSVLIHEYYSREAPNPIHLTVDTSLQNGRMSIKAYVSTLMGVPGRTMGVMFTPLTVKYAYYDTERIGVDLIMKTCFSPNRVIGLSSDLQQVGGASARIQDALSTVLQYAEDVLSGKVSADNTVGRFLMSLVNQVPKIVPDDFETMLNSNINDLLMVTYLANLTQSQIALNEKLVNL", "summary_of_the_method": "as §1"}, "EIF3H": {"biological_target": "EIF3H (UniProt O15372)", "sequence (O15372 whole entry)": "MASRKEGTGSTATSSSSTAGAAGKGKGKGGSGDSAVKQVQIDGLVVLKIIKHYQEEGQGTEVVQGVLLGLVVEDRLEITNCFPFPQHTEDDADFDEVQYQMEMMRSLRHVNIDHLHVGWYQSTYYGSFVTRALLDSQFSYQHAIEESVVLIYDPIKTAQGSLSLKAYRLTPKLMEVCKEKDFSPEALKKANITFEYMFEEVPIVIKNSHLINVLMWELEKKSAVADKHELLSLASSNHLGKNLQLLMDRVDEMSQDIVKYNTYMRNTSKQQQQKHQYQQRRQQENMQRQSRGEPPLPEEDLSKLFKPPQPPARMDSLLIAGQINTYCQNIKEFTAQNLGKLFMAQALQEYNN", "summary_of_the_method": "as §1"}, "FAM105A": {"biological_target": "T3, FAM105A (UniProt Q9NUU6)", "T3 sequence (whole entry)": "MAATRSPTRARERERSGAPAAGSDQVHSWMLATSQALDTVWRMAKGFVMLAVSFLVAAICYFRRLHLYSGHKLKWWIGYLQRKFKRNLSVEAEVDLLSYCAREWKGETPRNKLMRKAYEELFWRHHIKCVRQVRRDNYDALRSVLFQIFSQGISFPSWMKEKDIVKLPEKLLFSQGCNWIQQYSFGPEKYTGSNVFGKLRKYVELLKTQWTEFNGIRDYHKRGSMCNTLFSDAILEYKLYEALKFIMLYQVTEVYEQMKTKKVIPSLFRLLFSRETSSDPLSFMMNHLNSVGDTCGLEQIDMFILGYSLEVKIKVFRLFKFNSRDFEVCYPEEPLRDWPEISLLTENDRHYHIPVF", "summary_of_the_method": "as §1"}, "OTUB1": {"biological_target": "OTUB1 (UniProt Q96FW1)", "sequence (Q96FW1 whole entry)": "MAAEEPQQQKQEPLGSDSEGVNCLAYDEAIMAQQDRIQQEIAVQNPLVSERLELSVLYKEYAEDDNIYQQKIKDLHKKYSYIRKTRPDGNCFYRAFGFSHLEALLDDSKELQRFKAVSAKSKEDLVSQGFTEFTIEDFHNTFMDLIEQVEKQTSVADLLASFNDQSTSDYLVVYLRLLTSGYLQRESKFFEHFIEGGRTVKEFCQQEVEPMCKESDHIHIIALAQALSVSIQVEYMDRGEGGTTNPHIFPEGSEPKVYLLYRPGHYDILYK", "summary_of_the_method": "as §1"}, "OTUD4": {"biological_target": "T4, OTUD4 (UniProt Q01804)", "T4 sequence (whole entry)": "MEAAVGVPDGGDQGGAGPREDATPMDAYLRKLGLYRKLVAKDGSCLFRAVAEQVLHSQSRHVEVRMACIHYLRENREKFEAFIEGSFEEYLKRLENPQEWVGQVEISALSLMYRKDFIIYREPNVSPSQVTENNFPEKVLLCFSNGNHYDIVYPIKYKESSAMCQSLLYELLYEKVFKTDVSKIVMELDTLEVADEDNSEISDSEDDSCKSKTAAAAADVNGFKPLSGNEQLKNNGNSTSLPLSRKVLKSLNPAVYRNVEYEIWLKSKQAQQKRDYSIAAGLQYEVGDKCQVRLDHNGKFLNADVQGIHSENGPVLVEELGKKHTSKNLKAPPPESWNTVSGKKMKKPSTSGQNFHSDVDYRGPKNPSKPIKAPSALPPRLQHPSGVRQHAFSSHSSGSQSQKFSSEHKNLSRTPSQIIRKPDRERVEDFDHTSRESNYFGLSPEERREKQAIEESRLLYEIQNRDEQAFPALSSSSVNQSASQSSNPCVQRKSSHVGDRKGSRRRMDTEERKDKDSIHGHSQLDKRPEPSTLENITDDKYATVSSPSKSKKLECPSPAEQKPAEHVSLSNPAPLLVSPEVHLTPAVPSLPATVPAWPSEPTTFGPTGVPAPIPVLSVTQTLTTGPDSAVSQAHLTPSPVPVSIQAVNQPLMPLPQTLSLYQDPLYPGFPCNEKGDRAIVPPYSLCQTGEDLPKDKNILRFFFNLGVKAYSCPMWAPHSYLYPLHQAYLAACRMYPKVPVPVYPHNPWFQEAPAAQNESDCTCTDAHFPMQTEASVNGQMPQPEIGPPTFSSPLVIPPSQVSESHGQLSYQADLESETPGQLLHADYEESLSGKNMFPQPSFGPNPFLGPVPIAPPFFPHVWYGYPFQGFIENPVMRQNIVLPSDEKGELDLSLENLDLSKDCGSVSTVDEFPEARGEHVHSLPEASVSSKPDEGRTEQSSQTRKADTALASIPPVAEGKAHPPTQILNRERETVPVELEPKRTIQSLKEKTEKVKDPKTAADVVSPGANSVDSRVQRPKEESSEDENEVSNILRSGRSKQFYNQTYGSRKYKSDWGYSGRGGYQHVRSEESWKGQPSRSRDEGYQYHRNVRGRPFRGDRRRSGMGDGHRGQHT", "summary_of_the_method": "as §1"}, "OTUD5": {"biological_target": "T5, OTUD5 (UniProt Q96G74)", "T5 sequence (whole entry)": "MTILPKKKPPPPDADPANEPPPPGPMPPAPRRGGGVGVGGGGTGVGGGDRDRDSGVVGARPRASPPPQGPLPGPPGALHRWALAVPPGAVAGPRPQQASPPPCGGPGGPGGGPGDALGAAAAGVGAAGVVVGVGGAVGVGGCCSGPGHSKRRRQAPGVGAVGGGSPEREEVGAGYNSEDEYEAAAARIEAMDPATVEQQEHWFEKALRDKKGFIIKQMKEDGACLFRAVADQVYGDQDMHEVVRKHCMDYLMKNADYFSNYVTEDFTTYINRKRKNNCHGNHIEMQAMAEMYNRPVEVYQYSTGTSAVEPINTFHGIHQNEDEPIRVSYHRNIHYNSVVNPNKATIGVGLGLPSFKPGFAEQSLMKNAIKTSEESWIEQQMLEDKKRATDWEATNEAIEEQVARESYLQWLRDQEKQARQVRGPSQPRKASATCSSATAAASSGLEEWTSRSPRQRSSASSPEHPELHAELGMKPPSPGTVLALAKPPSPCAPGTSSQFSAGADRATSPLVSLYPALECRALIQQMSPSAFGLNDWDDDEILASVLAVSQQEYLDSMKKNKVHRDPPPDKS", "summary_of_the_method": "as §1"}}, "note": "A number with no mark means an inactive call."}
{"compound": "Cc1nc(-c2cccc(NC(=O)CCl)c2)cs1", "values": [{"measurement": "log2 ratio of Biotin-Ahx-Ub-VS probe labelling", "setting": "ALG13", "result": 0.3}, {"measurement": "log2 ratio of Biotin-Ahx-Ub-VS probe labelling", "setting": "ATXN3", "result": -0.742}, {"measurement": "log2 ratio of Biotin-Ahx-Ub-VS probe labelling", "setting": "BAP1", "result": "-3.5 (active)"}, {"measurement": "log2 ratio of Biotin-Ahx-Ub-VS probe labelling", "setting": "EIF3F", "result": -0.303}, {"measurement": "log2 ratio of Biotin-Ahx-Ub-VS probe labelling", "setting": "EIF3H", "result": 0.167}, {"measurement": "log2 ratio of Biotin-Ahx-Ub-VS probe labelling", "setting": "FAM105A", "result": 0.000667}, {"measurement": "log2 ratio of Biotin-Ahx-Ub-VS probe labelling", "setting": "OTUB1", "result": -0.0946}, {"measurement": "log2 ratio of Biotin-Ahx-Ub-VS probe labelling", "setting": "OTUD4", "result": -0.305}, {"measurement": "log2 ratio of Biotin-Ahx-Ub-VS probe labelling", "setting": "OTUD5", "result": -0.539}]}
